In the library only some 2.4% were active in any assay of this set; here they are far more common.
AmpC nodet inh – blocks E. coli AmpC beta-lactamase in absence of detergent; P00811; AmpC nitrocefin hydrolysis, absorbance 480 nm, no detergent; Potency, µM (highest dose often 28.7 µM); 71,000 tested, 1.8% active; AID 585
Target sequence (P00811 whole entry, looked up): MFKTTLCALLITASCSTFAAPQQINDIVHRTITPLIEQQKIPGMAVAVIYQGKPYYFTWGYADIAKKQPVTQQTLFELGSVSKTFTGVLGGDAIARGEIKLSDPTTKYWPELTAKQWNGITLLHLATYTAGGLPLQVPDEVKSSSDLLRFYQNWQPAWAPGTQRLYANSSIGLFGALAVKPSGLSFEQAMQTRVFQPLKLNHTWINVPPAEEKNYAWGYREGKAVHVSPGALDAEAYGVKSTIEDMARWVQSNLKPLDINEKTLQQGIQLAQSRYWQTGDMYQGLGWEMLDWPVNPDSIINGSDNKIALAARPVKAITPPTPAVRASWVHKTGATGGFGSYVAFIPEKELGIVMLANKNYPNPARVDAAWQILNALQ
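Enzyme, pH 7.0 phosphate. Compound titrations were pre-incubated with AmpC for 15 min at room temperature before nitrocefin (stock 800 uM) addition; product formation was recorded at 480 nm every 20 s for 4 min.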
Prx2 Sm inh – inhibitors of Schistosoma mansoni peroxiredoxin 2. S. mansoni Prx2 activity coupled to TGR/GSH (TGR is thioredoxin glutathione reductase), NADPH fluorescence loss, qHTS. Potency, µM. 65,000 tested, 0.07% active. AID 448
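Coupled assay in which S. mansoni TGR passes NADPH reducing equivalents via glutathione to Prx2, which reduces H2O2. Compounds were preincubated 15 min at room temperature with 25 nM TGR/50 nM Prx2 mix. Kinetic NADPH fluorescence loss (ex 365/em 450 nm) was monitored.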
AmpC det inh – inhibitors of E. coli AmpC beta-lactamase with detergent; P00811; purified AmpC, nitrocefin hydrolysis with detergent; Potency, µM (series often up to 28.7 µM); 71,000 tested, 0.09% active; AID 584; active = well fitted curve in the direction sought with a large enough effect; inconclusive = small, poorly fitted or top-dose-only effect
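E. coli AmpC (5.3 nM) in 20 mM phosphate pH 7.0 with 0.01% Triton X-100, preincubated 15 min RT with compound; nitrocefin (2 uL of 800 uM stock) hydrolysis followed by 480 nm absorbance every 20 s over 4 min.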
LT uptake inh – anthrax lethal toxin internalization inhibition. Cells, anthrax lethal toxin internalization, FRET ratio (460/530). Potency, µM (series often up to 40 µM), hits mostly inhibitors. 70,000 tested, 0.67% active. AID 912; also: nearly all actives have a fitted effect of over 50% in size
Numbers stand for hits; - = inactive; ? = inconclusive; . = no result shown; [ ] = another dose, or the depositor's remark. Unless noted, calls follow the shape of the full dose curve.

SMILES	AmpC nodet inh	Prx2 Sm inh	AmpC det inh	LT uptake inh
Ic1ccc2c(c1)N(c1ccccc1)c1cc(Nc3ccc4nc5ccc(I)cc5[n+](-c5ccccc5)c4c3)ccc1N2	-[5.75 µM]	-	-[5.75 µM]	-[8 µM]
Cn1c(C(C#N)C(=O)c2sc3ccccc3c2Cl)nc2ccccc21 (configuration not stated)	13µM	-	-	?
O=c1[nH]c(CN2CCc3ccccc32)nc2scc(-c3cccs3)c12	0.79µM	-	-	?
Cc1cc(Cc2c(C)c(C)c(Cc3cc(C)cc(C(C)(C)C)c3O)c(C)c2C)c(O)c(C(C)(C)C)c1	-[5.75 µM]	-	-[5.75 µM]	-[8 µM]
CCn1c(NC(=O)c2cccc(Cn3cc(Cl)cn3)c2)nc2ccccc21	4µM[single pt active]	-	-	-
COC(=O)NC(CC(C)=O)c1cccs1 (configuration not stated)	.	.	.	-[8 µM]
O=C(Nc1ccc(O)cc1)C1CC=CCC1 (configuration not stated)	13µM[single pt active]	-	-	-
CC(C)[C@@]1(NC(=O)[C@H]2C[C@H]3c4cccc5[nH]cc(c45)C[C@@H]3N(C)C2)O[C@]2(O)[C@H]3CCCN3C(=O)[C@H](Cc3ccccc3)N2C1=O	-	-	-	?
Cc1noc(C)c1-c1nc(NCc2cccs2)c2ccccc2n1	-	-	-	-
CC(C)[C@H](CO)Nc1nc(Nc2cccc(Cl)c2)c2ncn(C(C)C)c2n1	-	-	-	12.6µM
O=C(Nc1ccc(Cl)cc1)N(Cc1cccs1)Cc1cccs1	5.01µM	.	-	-
CN(C)C(=O)Nc1cccc(C(F)(F)F)c1	-	.	-	?
CCC[C@@H]1O[C@@H]2C[C@@H]3[C@@H]4CCC5=CC(=O)C=C[C@@]5(C)[C@H]4[C@H](O)C[C@@]3(C)[C@@]2(C(=O)CO)O1	-	-	-	-
COc1ccc(NC(=O)C2CCCN(S(=O)(=O)c3cccnc3)C2)c(OC)c1 (configuration not stated)	4µM[single pt active]	-	-	-
CC(=O)c1ccc(OCC(O)CN2CCOCC2)cc1 (configuration not stated)	4µM[single pt active]	-	-	-
CC(=O)[C@]1(O)CC[C@@H]2[C@H]3C[C@@H](C)C4=CC(=O)CC[C@@]4(C)[C@H]3[C@@H](O)C[C@]21C	-[5.75 µM]	.	-[5.75 µM]	-[8 µM]
CN[C@]1(C)[C@@H]2CC[C@@H](C2)C1(C)C	-	-	-	-
Nc1nc2n(n1)C(c1c(F)cccc1Cl)CC(c1ccc(F)cc1)N2 (configuration not stated)	4µM[single pt active]	-	-	-
CC(C)(C)OC(=O)[C@H]([C@@H]1N[C@@H](C(=O)O)C(C)(C)S1)N1C(=O)c2ccccc2C1=O	-[5.75 µM]	-	-[5.75 µM]	?
Cc1c(-c2ccc(O)cc2)nn(-c2ccc(O)cc2)c1-c1ccc(OCCN2CCCCC2)cc1	-	-	-	15.8µM
CCN(CC)CCOc1ccc(Cc2ccccc2)cc1	-	-	-	25.1µM
COc1ccc2[nH]cc(CCNc3ccnc(-c4ccoc4)n3)c2c1	-	-	-	?
O=C(CSc1nnc(Cc2cc(=O)[nH]c(=O)[nH]2)n1-c1ccc(Cl)cc1)NC1CCCC1	4µM[single pt active]	-	-	-
CC1=C(CC[C@H](C)CO)O[C@@H]2C[C@@H]3[C@H]4CC[C@H]5C[C@@H](O)CC[C@]5(C)[C@@H]4CC(=O)[C@@]3(C)[C@@H]12	-[5.75 µM]	-	-[5.75 µM]	-[8 µM]
COc1ccc(OC)c(C2=NOC(C(=O)Nc3cc(C)nn3-c3ccccc3)C2)c1 (configuration not stated)	4µM[single pt active]	-	-	-
SMILES	AmpC nodet inh	Prx2 Sm inh	AmpC det inh	LT uptake inh
O=C(Nc1nc(-c2ccccn2)cs1)c1ccc(Cl)s1	-	-	-	6.3µM
COC(=O)c1ccc(OCC(O)CN2CCC(C)CC2)cc1 (configuration not stated)	-	-	-	-
O=C1C(C2=C(O)c3ccccc3C2=O)=Nc2ccccc21	13µM	-	-	-
Fc1ccc(C2CC(c3ccccc3)Nc3ncnn32)cc1 (configuration not stated)	4µM[single pt active]	-	-	-
NCCOc1ccccn1	-[5.75 µM]	-	-[5.75 µM]	-[8 µM]
CC1=C(C(=O)NC2CCCCC2C)C2(CCC(C)CC2)OC1=O (configuration not stated)	-	-	-	-
COc1ccc2c(c1)CCc1c(C(=O)Nc3cc(C)n(Cc4ccc(Cl)cc4)n3)noc1-2	7.9µM	-	-	-
Cc1ccccc1-c1nc(CS(=O)CC(=O)NCc2ccccc2)c(C)o1 (configuration not stated)	4µM[single pt active]	-	-	-
O=C(NCc1cccnc1)C1c2ccccc2C(=O)N1C1CCCC1 (configuration not stated)	4µM[single pt active]	-	-	-
COc1ccc(C2C(C(C)=O)=C(C)Nc3ncnn32)cc1OC (configuration not stated)	-	-	-	?
CCOc1ccc2ccccc2c1C(=O)N[C@@H]1C(=O)N2[C@@H]1SC(C)(C)[C@@H]2C(=O)O	0.032µM	-	0.05µM	-[3.58 µM]
CN1CCN(c2ccc(N)c(N3CCN(C)CC3)c2)CC1	-	-	-	13µM
O=c1c[n+](CC[n+]2cc(=O)o[nH]2)[nH]o1	-[5.75 µM]	-	-[5.75 µM]	-[8 µM]
CCCCNc1nc(C)nc2c1nc(-c1ccccc1)n2C1CCN(Cc2ccccc2)C1 (configuration not stated)	-	.	-	13µM
Cc1ccccc1-c1ccc2ncnc(N(C)C)c2c1	-	-	-	-
CCC(Sc1nccn1C)C(=O)Nc1nnc(C)s1 (configuration not stated)	4µM[single pt active]	-	-	-
Cc1cc2c(c(=O)o1)[C@@H](O)[C@H]1O[C@@H]1C2=O	.	.	.	-[8 µM]
COc1ccc(OC)c(C2OCCC=CC2C)c1 (configuration not stated)	.	.	.	-[8 µM]
CCCN1C[C@@H](CSC)C[C@H]2c3cccc4[nH]cc(c34)C[C@@H]21	-	-	-	?
O=C(CCc1ccccc1)N1CCN(CCO)CC1	3.98µM[single pt active]	-	-	-
CC(=O)c1ccc(OCC(O)CN2CCC(C)CC2)cc1 (configuration not stated)	4µM[single pt active]	-	-	-
c1ccc(-c2nc(N3CCCCCC3)c3ccccc3n2)nc1	-	.	-	?
CCOCCCNC(=O)Cn1ncc2c(=O)oc3ccccc3c21	4µM[single pt active]	-	-	-
Cc1onc(-c2c(Cl)cccc2Cl)c1C(=O)N[C@H]1C(=O)N2[C@H]1SC(C)(C)[C@H]2C(=O)O	0.0016µM	-	0.0025µM	-[3.58 µM]
O=C(Cc1coc2cc3c(cc12)CCC3)OCc1cc(=O)n2c(n1)sc1ccccc12	10µM	-	-	-
SMILES	AmpC nodet inh	Prx2 Sm inh	AmpC det inh	LT uptake inh
C[C@@]12C[C@H](O)[C@@H]3[C@H](CCC4=CC(=O)CC[C@]43C)[C@H]1CC[C@@H]2c1csc(-c2ccccc2)n1	-[5.75 µM]	-	-[5.75 µM]	?
CC[C@H]1CN(C)[C@H]2Cc3c([nH]c4ccccc34)C(=O)C[C@H]1[C@H]2C(=O)OC	-[5.75 µM]	-	-[5.75 µM]	-[8 µM]
Nc1nc(N)c2nn(-c3ccc(C(=O)O)cc3)nc2n1	-[5.75 µM]	-	-[5.75 µM]	-[8 µM]
CN=C1N[C@H](c2ccccc2)N(c2ccccc2)S1	-	-	-	25µM
CN(C)c1ncc2nc(-c3ccc(Cl)cc3)c(=O)n(Cc3cccs3)c2n1	-	-	-	?
COc1ccc2[nH]cc(CCNc3ncnc4ccc(-c5cccnc5)cc34)c2c1	-	-	-	-
Nc1nc2n(n1)C(c1ccco1)CC(c1ccc(F)cc1)N2 (configuration not stated)	-	-	-	-
CC(C)[C@H]1C(=O)N2CCC[C@@H]2[C@]2(O)O[C@@](NC(=O)[C@H]3C=C4c5cccc6[nH]cc(c56)C[C@H]4N(C)C3)(C(C)C)C(=O)N12	-	-	-	?
OC(CNCc1ccco1)Cn1c2ccccc2c2ccccc21 (configuration not stated)	-	-	-	-
COC(=O)CSCc1nc2ccccc2[nH]c1=O	4µM[single pt active]	-	-	-
